Experimental data: the supplement of paper PMC10849652
About 8,800 targets were measured; listed, in parts, are those with a hit and a random draw of the rest. About 0.5% of all pairs of compound and target were hits. A number with no mark means an inactive call.

Legend:
Test in all cases: log2 fold change, soluble protein after heating vs DMSO (PISA); higher = thermal stabilisation; K562 lysate, 10 uM; active = over 0.2 and 3.5 SD of the protein, either way, in both replicates (recomputed)
erlotinib = compound: C#Cc1cccc(Nc2ncnc3cc(OCCOC)c(OCCOC)cc23)c1 [erlotinib]
Summary of the method: (§1)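 Log-two fold change in thermal stability relative to solvent controls is reported from duplicates. For each sample, crude K562 extract from dounce-homogenised pellets in PBS pH 7.4 with 1 mM MgCl2, at 1 mg/mL protein, was treated with 10 μM compound for 30 min. Aliquots heated for 3 min across 48°C-58°C were pooled, brought to 0.5% NP-40 at 4°C and cleared at 21,000xg for 90 min. The supernatant was quantified by TMTpro 16plex LC-MS/MS with channel sums equalised.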

[1] = compound: C/C(=N\NC(=O)C1=CC(=CC=C1)S(=O)(=O)N2CCOCC2)/C3=C(C=CC(=C3)Cl)O
Summary of the method: as §1

[2] = compound: C1=CC(=CC=C1C2=NC3=C(N2)C=C(C=C3)C(=O)N)OC4=CC=C(C=C4)Cl
Summary of the method: as §1

[3] = compound: C1=CC2=C(C=CC(=C2)/C=C\3/C(=O)NC(=NCC4=CC=CS4)S3)N=C1
Summary of the method: as §1

[4] = compound: C1=CC2=NC=CN=C2C=C1/C=C/3\C(=O)NC(=O)S3
Summary of the method: as §1

[5] = compound: C1=CC=C(C=C1)C2=NC(=C(N2)C3=CC=NC=C3)C4=CC(=C(C=C4)Cl)O
Summary of the method: as §1

[6] = compound: C1=CC=C2C(=C1)C3=NNC4=CC=CC(=C43)C2=O
Summary of the method: as §1

[7] = compound: C1CCN(C1)C(=O)NC2=CC=CC(=C2)NC3=NC=C(C(=N3)NCCC4=CN=CN4)Br
Summary of the method: as §1

[8] = compound: C1CN(CCC1(CC2=CC=C(C=C2)Cl)N)C3=NC=NC4=C3C=CN4
Summary of the method: as §1

IRAK-1-4 Inhibitor I = compound: C1COCCN1CCN2C3=CC=CC=C3N=C2NC(=O)C4=CC(=CC=C4)[N+](=O)[O-] [IRAK-1-4 Inhibitor I]
Summary of the method: as §1

Sequence of UniProt O95793 (O95793 whole entry, looked up): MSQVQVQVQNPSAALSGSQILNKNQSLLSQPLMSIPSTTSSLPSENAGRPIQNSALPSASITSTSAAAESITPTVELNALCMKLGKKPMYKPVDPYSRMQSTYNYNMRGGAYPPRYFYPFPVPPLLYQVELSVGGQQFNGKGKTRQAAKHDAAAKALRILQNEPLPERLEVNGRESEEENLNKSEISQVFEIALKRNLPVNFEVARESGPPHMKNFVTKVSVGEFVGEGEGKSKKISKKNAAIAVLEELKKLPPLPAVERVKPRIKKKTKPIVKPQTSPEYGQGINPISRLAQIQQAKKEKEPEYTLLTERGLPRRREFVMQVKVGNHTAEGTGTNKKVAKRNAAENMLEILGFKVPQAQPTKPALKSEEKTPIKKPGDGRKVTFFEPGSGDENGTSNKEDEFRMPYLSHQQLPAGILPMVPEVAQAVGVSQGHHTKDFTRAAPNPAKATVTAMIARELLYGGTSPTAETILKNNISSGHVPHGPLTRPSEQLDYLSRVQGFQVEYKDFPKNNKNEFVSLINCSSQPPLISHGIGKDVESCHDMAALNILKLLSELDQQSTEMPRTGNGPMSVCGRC
Sequence of UniProt Q01130 (Q01130 whole entry, looked up): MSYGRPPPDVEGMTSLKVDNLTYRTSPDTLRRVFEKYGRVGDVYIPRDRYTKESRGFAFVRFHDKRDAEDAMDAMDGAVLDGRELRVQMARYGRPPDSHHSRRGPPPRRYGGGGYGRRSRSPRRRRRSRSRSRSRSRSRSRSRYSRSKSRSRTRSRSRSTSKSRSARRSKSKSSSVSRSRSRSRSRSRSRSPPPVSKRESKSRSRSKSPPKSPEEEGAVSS
Sequence of UniProt Q9UNE7 (Q9UNE7 whole entry, looked up): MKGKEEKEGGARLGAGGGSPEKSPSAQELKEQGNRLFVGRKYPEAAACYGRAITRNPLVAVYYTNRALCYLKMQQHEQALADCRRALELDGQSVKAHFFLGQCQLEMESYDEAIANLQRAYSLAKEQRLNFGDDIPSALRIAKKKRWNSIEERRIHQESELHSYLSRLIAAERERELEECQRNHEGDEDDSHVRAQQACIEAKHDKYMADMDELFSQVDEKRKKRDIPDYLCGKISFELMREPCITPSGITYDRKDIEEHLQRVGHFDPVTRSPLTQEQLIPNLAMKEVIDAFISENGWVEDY
Sequence of UniProt Q13242 (Q13242 whole entry, looked up): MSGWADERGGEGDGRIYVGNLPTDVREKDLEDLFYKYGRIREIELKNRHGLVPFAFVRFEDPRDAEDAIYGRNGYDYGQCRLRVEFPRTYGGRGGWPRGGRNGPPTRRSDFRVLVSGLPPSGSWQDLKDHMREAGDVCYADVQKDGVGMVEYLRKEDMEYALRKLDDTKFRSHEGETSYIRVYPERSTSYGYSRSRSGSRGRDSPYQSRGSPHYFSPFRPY
Sequence of UniProt Q9H2V7 (Q9H2V7 whole entry, looked up): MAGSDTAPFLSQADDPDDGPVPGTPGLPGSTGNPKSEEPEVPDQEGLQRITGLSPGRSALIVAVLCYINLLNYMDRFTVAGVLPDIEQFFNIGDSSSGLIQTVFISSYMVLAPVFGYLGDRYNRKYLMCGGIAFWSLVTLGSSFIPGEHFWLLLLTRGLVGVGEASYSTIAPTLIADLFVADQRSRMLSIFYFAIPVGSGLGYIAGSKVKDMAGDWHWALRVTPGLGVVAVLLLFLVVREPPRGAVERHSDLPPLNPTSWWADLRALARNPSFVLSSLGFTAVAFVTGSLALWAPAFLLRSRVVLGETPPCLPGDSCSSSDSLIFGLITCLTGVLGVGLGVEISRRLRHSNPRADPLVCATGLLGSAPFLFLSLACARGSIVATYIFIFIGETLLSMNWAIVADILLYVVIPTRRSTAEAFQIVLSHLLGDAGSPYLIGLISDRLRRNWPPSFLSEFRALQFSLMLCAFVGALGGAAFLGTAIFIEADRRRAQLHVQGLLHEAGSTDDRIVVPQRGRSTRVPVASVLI
Sequence of UniProt Q96KF7 (Q96KF7 whole entry, looked up): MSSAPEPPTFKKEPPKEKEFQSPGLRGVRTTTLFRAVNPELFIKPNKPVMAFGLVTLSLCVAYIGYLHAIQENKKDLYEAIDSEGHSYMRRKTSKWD
Sequence of UniProt Q6P1M0 (Q6P1M0 whole entry, looked up): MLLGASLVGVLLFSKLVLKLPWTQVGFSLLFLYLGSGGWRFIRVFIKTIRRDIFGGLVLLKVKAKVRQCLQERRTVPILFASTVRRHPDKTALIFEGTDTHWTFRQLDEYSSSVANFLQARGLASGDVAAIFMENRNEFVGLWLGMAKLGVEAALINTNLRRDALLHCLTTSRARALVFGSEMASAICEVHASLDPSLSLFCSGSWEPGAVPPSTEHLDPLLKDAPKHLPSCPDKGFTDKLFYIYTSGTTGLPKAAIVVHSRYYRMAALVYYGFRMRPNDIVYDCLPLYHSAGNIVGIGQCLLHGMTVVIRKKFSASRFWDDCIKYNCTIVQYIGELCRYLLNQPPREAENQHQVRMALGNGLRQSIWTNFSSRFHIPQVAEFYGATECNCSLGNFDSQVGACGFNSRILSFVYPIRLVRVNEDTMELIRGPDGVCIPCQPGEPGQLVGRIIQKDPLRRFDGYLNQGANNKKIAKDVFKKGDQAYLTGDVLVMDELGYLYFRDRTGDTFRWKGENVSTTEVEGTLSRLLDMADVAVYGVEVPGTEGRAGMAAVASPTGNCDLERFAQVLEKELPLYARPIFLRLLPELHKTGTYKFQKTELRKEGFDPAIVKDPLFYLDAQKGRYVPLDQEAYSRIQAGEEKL
Sequence of UniProt P49281 (P49281 whole entry, looked up): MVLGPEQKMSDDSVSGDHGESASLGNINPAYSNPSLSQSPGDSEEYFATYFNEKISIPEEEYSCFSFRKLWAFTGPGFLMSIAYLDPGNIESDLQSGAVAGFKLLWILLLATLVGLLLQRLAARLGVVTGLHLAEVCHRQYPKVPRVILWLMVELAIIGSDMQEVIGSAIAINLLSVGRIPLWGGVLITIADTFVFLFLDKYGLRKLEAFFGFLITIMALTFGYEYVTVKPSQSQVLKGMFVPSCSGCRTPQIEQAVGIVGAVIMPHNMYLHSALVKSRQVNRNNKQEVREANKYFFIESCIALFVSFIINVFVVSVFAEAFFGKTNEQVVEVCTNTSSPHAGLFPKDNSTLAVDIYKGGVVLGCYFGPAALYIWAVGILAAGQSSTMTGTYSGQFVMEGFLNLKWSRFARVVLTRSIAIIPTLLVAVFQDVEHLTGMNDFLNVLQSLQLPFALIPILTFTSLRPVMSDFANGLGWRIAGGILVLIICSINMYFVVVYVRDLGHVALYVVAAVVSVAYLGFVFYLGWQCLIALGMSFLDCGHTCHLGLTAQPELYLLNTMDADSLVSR
Sequence of UniProt Q15796 (Q15796 whole entry, looked up): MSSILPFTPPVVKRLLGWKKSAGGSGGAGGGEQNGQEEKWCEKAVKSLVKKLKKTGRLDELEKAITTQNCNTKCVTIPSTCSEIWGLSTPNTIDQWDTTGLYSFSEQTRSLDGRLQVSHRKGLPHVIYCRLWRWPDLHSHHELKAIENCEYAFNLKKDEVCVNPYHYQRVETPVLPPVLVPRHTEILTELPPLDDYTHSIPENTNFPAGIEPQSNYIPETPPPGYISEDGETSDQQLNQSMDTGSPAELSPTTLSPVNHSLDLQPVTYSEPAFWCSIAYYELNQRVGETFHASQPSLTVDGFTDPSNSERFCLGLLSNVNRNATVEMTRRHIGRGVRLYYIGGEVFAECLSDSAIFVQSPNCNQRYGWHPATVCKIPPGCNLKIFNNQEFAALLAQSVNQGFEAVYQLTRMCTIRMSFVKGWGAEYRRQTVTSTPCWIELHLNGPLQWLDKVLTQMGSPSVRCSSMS
Sequence of UniProt Q8NDV3 (Q8NDV3 whole entry, looked up): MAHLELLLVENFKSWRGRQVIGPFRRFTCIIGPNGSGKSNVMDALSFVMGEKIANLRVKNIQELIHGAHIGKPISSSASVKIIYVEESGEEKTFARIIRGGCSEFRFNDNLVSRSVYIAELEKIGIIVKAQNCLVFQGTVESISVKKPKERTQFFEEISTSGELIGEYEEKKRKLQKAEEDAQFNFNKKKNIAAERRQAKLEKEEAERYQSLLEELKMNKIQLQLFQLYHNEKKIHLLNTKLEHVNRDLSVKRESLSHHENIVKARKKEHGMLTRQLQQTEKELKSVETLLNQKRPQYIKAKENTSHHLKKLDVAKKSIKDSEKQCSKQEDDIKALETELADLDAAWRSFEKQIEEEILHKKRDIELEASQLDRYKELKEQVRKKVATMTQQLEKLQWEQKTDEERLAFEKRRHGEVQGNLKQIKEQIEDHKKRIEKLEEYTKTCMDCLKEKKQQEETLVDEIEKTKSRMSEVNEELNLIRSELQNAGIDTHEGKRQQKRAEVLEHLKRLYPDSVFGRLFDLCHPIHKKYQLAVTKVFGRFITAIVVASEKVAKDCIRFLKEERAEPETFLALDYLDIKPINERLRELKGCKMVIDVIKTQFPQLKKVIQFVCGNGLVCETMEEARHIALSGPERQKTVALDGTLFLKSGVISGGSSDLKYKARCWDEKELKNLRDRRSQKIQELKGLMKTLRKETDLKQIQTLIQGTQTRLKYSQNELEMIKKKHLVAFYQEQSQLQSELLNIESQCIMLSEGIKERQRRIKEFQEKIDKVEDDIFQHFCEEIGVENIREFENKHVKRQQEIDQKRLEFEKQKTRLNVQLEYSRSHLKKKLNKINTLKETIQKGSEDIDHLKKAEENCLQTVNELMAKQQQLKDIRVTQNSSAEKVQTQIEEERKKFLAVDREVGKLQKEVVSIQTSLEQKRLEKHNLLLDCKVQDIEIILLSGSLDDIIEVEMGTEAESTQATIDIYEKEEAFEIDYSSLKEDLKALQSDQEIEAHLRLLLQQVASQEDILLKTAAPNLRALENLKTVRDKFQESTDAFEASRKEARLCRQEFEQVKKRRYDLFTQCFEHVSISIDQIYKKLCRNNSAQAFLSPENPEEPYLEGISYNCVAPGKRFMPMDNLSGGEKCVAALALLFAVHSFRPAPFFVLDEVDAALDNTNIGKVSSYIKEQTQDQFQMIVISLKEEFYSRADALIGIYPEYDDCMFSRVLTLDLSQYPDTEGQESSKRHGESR
Sequence of UniProt Q9UJC5 (Q9UJC5 whole entry, looked up): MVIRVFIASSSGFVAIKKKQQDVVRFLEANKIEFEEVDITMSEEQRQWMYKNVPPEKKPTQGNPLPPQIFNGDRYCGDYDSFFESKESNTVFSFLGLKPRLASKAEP

| Target | log2 fold change (erlotinib) | log2 fold change [1] | log2 fold change [2] | log2 fold change [3] | log2 fold change [4] | log2 fold change [5] | log2 fold change [6] | log2 fold change [7] | log2 fold change [8] | log2 fold change (IRAK-1-4 Inhibitor I) |
| --- | --- | --- | --- | --- | --- | --- | --- | --- | --- | --- |
| SRSF2 (UniProt Q01130) | 0.005 | 0.041 | 0.026 | -0.038 | -0.018 | -0.017 | -0.031 | 0.023 | -0.037 | 0.04 |
| SNRPD2 (UniProt P62316) | 0.019 | 0.005 | 0.058 | -0.004 | -0.018 | -0.001 | -0.035 | 0.004 | -0.008 | 0.004 |
| SRSF9 (UniProt Q13242) | 0.027 | 0.263 (active) | 0.007 | 0.077 | 0.052 | -0.01 | 0.097 | 0.072 | 0.007 | 0.012 |
| STAU1 (UniProt O95793) | 0.02 | -0.001 | -0.032 | 0.002 | -0.016 | -0.08 | -0.007 | -0.018 | -0.003 | 0.055 |
| SH3BP5L (UniProt Q7L8J4) | 0.001 | -0.156 | 0.004 | -0.058 | -0.032 | 0.003 | 0.065 | -0.019 | 0 | 0 |
| STUB1 (UniProt Q9UNE7) | 0.05 | 0.024 | -0.034 | -0.022 | 0.009 | 0.003 | -0.033 | 0.013 | 0.006 | -0.018 |
| SPNS1 (UniProt Q9H2V7) | 0.015 | -0.043 | -0.02 | 0.043 | -0.031 | 0.029 | -0.063 | 0 | 0.044 | 0.032 |
| SLC26A6 (UniProt Q9BXS9) | -0.04 | -0.117 | 0.024 | -0.018 | -0.044 | 0.032 | -0.114 | -0.13 | 0.087 | -0.062 |
| SPHK1 isoform 2 (UniProt Q9NYA1) | -0.055 | -0.462 | -0.059 | 0.038 | 0.034 | -0.097 | -0.066 | 0.016 | 0.038 | 0.018 |
| SRGN (UniProt P10124) | -0.034 | 0.023 | 0.051 | -0.019 | 0.05 | 0.051 | -0.069 | 0.065 | -0.139 | 0.013 |
| SKA3 (UniProt Q8IX90) | 0.018 | -0.081 | 0.02 | -0.01 | -0.052 | -0.022 | 0.001 | -0.02 | 0.042 | 0.013 |
| STIM1 (UniProt Q13586) | -0.037 | 0.089 | -0.014 | 0.021 | 0.001 | -0.016 | -0.059 | -0.009 | 0.005 | -0.01 |
| STK36 (UniProt Q9NRP7) | 0.114 | -0.06 | 0.251 | -0.199 | -0.169 | -0.075 | -0.241 | -0.049 | 0.185 | 0.205 |
| SSU72 (UniProt Q9NP77) | -0.067 | 0.057 | -0.071 | -0.064 | -0.003 | 0.07 | 0.005 | 0.029 | 0 | 0.001 |
| SLC11A2 isoform 3 (UniProt P49281) | -0.005 | -0.041 | -0.009 | -0.013 | 0 | 0.011 | 0.046 | -0.004 | 0.026 | 0.024 |
| SMIM8 (UniProt Q96KF7) | -0.057 | 0.005 | 0.028 | 0.004 | -0.004 | -0.137 | 0.028 | 0.026 | 0 | 0.058 |
| SMC1B isoform 3 (UniProt Q8NDV3) | -0.002 | 0.265 (active) | 0.003 | -0.04 | -0.067 | 0.02 | -0.032 | 0.048 | 0.205 | 0.043 |
| STK3 isoform 2 (UniProt Q13188) | -0.009 | -0.1 | 0.012 | -0.07 | -0.001 | 0.016 | 0.181 | 0.157 | 0.031 | -0.005 |
| SLC29A2 (UniProt Q14542) | -0.147 | 0.016 | -0.04 | 0.013 | -0.028 | -0.033 | 0.018 | 0.018 | 0.085 | 0.102 |
| SLC27A4 (UniProt Q6P1M0) | 0.022 | 0.01 | -0.023 | 0.052 | 0.063 | -0.009 | 0.041 | 0.015 | 0.084 | -0.003 |
| TANGO6 (UniProt Q9C0B7) | 0.045 | -0.04 | 0.012 | -0.011 | 0.009 | -0.049 | -0.048 | 0.007 | 0.023 | 0.048 |
| SMAD2 (UniProt Q15796) | 0.14 | 0.062 | -0.018 | 0.03 | 0.002 | 0.074 | -0.003 | 0.004 | 0.035 | -0.03 |
| SPPL2A (UniProt Q8TCT8) | 0.005 | -0.007 | 0.118 | -0.104 | -0.011 | -0.07 | -0.141 | -0.082 | -0.644 (active) | 0.014 |
| SPC25 (UniProt Q9HBM1) | 0.021 | -0.065 | -0.006 | 0.059 | -0.034 | 0.021 | -0.006 | -0.039 | 0.018 | 0.027 |
| TADA3 (UniProt O75528) | 0.02 | -0.046 | 0.032 | -0.073 | -0.04 | 0.048 | 0.009 | -0.058 | 0.053 | 0.018 |
| SH3BGRL2 (UniProt Q9UJC5) | 0.007 | -0.109 | 0.035 | 0.045 | -0.049 | 0.01 | 0.018 | -0.087 | 0.034 | 0.007 |
| STOML2 (UniProt Q9UJZ1) | -0.021 | 0.018 | 0.04 | -0.049 | 0.037 | 0.012 | -0.063 | 0.023 | 0.027 | 0.036 |
| SULT1A1 (UniProt P50225) | -0.045 | 0.08 | -0.014 | 0.069 | 0.048 | -0.011 | -0.061 | -0.026 | 0.018 | -0.04 |
| SYNE2 isoform 2 (UniProt Q8WXH0) | -0.09 | -0.069 | -0.023 | -0.156 | -0.04 | -0.015 | -0.146 | -0.064 | 0.037 | 0.127 |
| SNX6, A0A0A0MRI2 | 0.012 | 0.056 | -0.029 | 0.04 | -0.028 | 0.013 | -0.073 | 0.024 | -0.047 | -0.013 |
